# The supplement of paper PMC12669032
# Values without a mark were called inactive.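 The calls were made as follows: active = AUC reduced over 20% with Padj below 0.05 in at least 2 of 3 replicates; inactive = otherwise.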
# Experiments:
# Assay in all cases: growth AUC relative to DMSO control (median of replicates) (fraction); higher = more growth (less inhibition), active = hit call of the paper
# Conditions in all cases: 20 µM; 24 h
# [1] = system: Akkermansia muciniphila
# Outline: (§1)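 Hourly OD600 readings over 24 h tracked anaerobic gut bacterial monocultures grown at 37 °C in mGAM from OD600 0.05 with 20 µM compound (1% DMSO). After the minimum OD was set to 0, area under the growth curve was normalised to the plate median of solvent-only wells, or to row and column medians on the industrial chemical plate. Values are medians of three biological replicates grown on separate days.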
# [2] = system: Bacteroides caccae
# Outline: as §1
# [3] = system: Bacteroides clarus
# Outline: as §1
# [4] = system: Bacteroides dorei
# Outline: as §1
# [5] = system: Bacteroides stercoris
# Outline: as §1
# [6] = system: Bacteroides thetaiotaomicron
# Outline: as §1
# [7] = system: Bacteroides uniformis
# Outline: as §1
# [8] = system: Bifidobacterium longum subsp. longum
# Outline: as §1
# [9] = system: Clostridium difficile
# Outline: as §1
# [10] = system: Collinsella aerofaciens
# Outline: as §1
# [11] = system: Coprococcus comes
# Outline: as §1
# [12] = system: Escherichia coli ED1a
# Outline: as §1
# [13] = system: Escherichia coli IAI1
# Outline: as §1
# [14] = system: Eubacterium rectale
# Outline: as §1
# [15] = system: Fusobacterium nucleatum subsp. animalis
# Outline: as §1
# [16] = system: Lactobacillus gasseri
# Outline: as §1
# [17] = system: Lactobacillus paracasei
# Outline: as §1
# [18] = system: Odoribacter splanchnicus
# Outline: as §1
# [19] = system: Parabacteroides distasonis
# Outline: as §1
# [20] = system: Parabacteroides merdae
# Outline: as §1
Compound,growth AUC [1],growth AUC [2],growth AUC [3],growth AUC [4],growth AUC [5],growth AUC [6],growth AUC [7],growth AUC [8],growth AUC [9],growth AUC [10],growth AUC [11],growth AUC [12],growth AUC [13],growth AUC [14],growth AUC [15],growth AUC [16],growth AUC [17],growth AUC [18],growth AUC [19],growth AUC [20]
c1ccc2c(c1)ccc1ccccc12,1.02,0.983,1.01,0.996,0.999,1.01,1,1.01,1,1.02,0.965,1.01,1.01,1.01,0.985,0.994,0.999,1.01,1.04,1.01
c1ccc2c(c1)Cc1ccccc1-2,1.04,1.02,1,1.03,1.04,1,1,0.925,1.01,1.01,1.01,1.03,1,1,1.03,1.05,1.05,1.05,0.962,1.02
COc1cc(OC)nc(Sc2cccc3c2C(=O)OC3C)n1 (stereo not given),0.871,1.01,0.989,1.04,1.06,0.974,0.97,0.974,0.998,1.03,1,0.984,0.999,1.02,0.965,1.06,1,1.09,0.904,0.968
CNC(=O)/C(=N/OC)c1ccccc1COc1cc(C(=O)O)ccc1C,1.01,0.982,1.03,0.979,0.967,0.998,1.01,0.998,0.991,1,0.984,1.05,0.978,0.963,0.949,1.1,0.98,0.987,1.01,0.973
CCSC(=O)N(CC(C)C)CC(C)C,0.967,1.05,1,1.02,0.987,1.01,0.994,0.842,0.993,1.04,1.02,1.02,1.02,0.903,1.03,1.22,0.942,0.985,0.993,0.987
CCCN(CCOc1c(Cl)cc(Cl)cc1Cl)C(N)=O,0.911,0.899,0.959,0.935,0.98,0.961,0.894,0.971,0.987,0.993,1,1.01,0.985,1,0.935,0.946,0.851,0.978,0.949,0.977
CCOc1ccc(C2(C(=O)OC(C#N)c3cccc(Oc4ccccc4)c3)CC2(Cl)Cl)cc1 (stereo not given),1.08,0.968,1.02,0.94,1.04,0.993,0.957,0.911,1.01,0.982,1.03,1.01,0.981,1.06,1.07,0.848,1,1.03,0.93,0.943
Cc1cccc(C)c1O,1.02,1.04,0.987,1.01,1.03,1.02,1,0.946,1.03,1.02,1,1.04,1,0.923,0.993,1.06,0.978,0.943,0.995,0.995
CC(C)OC(=O)[C@@H](C)N(C(=O)c1ccccc1)c1ccc(F)c(Cl)c1,0.996,0.961,0.99,1.02,0.99,0.984,1.04,1.01,0.978,0.954,1.05,1.03,1,1.27,1.1,0.933,1.09,0.977,1,1.01
CC(C)NS(=O)(=O)NC(=O)c1cc(NC(N)=O)c(F)cc1Cl,1.06,1,0.988,0.959,0.991,0.808,1.02,1.02,1.06,0.981,0.928,1.01,0.971,1.01,1,0.907,1.1,0.976,1.02,0.98
CCc1cc(C(=O)O)cc(CC)c1C1C(=O)N2CCOCCN2C1=O,1.02,1.04,1.03,1.05,1.07,0.999,1.02,1.04,0.976,1.03,1,1.02,1.02,1.01,1.11,1.11,1.04,1.13,0.99,1.04
CCNc1nc(NC(C)(C)C)[nH]c(=O)n1,1,0.937,0.98,1.01,1.17,0.969,0.983,1.03,0.951,0.95,0.988,1.02,0.987,1.03,0.99,0.899,1.04,0.948,1.01,0.994
O=C(Nc1ccc(F)cc1)c1cccc(Oc2cccc(C(F)(F)F)c2)n1,0.978,0.964,0.886,0.895,0.82,1,1.02,1.04,0.934,0.865,0.993,0.95,0.95,1.02,0.927,0.87,0.927,1.07,0.905,0.911
Cc1c(C(=O)c2c[nH]n(C)c2=O)ccc(S(C)(=O)=O)c1C1=NOCC1,0.937,1.03,0.983,0.989,0.895,1,1.01,1.13,1,0.976,1.02,0.984,0.981,0.99,0.972,0.999,0.954,1.04,1.04,1
Cc1cc(C2CC2)nc(Nc2ccc(O)cc2)n1,0.829,0.999,0.967,0.994,0.968,0.943,0.957,1.04,0.982,0.975,0.998,0.989,1.01,0.903,0.955,1.19,1.01,0.965,1.03,0.982
Cc1ccc(C)c(O)c1,0.958,1.02,0.98,1,0.996,1,1.01,1.05,1.01,1.01,0.988,0.996,1.01,0.958,0.988,1.02,0.953,1,0.991,1.03

Compound,growth AUC [1],growth AUC [2],growth AUC [3],growth AUC [4],growth AUC [5],growth AUC [6],growth AUC [7],growth AUC [8],growth AUC [9],growth AUC [10],growth AUC [11],growth AUC [12],growth AUC [13],growth AUC [14],growth AUC [15],growth AUC [16],growth AUC [17],growth AUC [18],growth AUC [19],growth AUC [20]
CC(=O)Nc1cc(NS(=O)(=O)C(F)(F)F)c(C)cc1C,0.856,1.04,0.973,1.02,0.886,1.01,1.02,0.92,1.08,1.06,0.977,0.978,0.976,0.947,0.983,1.12,0.563,1.03,1.05,0.966
c1cc2ccc3ccc4ccc5cccc6c(c1)c2c3c4c56,0.936,1,1,1.01,1,1,1,1.03,0.971,0.993,1.01,1.04,1.01,0.999,0.946,0.994,1.02,1.01,1.04,1.02
COc1cc(OC)nc(NC(=O)NS(=O)(=O)Nc2ccccc2C(=O)N(C)C)n1,1.01,1,0.983,1.02,0.982,0.986,1.01,0.975,0.974,0.992,0.994,0.981,0.992,0.972,0.94,1.03,0.939,0.997,1.03,1.02
CCSC(=O)COc1ccc(Cl)cc1C,0.952,0.977,0.982,0.905,0.997,0.751 (active),1.03,1.04,1.04,0.966,0.981,0.973,0.986,1.03,1,0.874,1.08,0.901,1.05,0.992
CCS(=O)(=O)c1nnc(N(C)C(=O)NC)s1,0.883,1.02,0.977,1.01,1.03,1.01,0.995,0.995,0.974,1.06,0.938,0.984,0.99,0.976,1.01,1.04,0.851,0.992,1.06,1.01
CCCCOCCOCCOCc1cc2c(cc1CCC)OCO2,0.968,0.968,0.983,1.01,1.01,0.96,0.948,1.03,1.03,0.98,1.06,1.03,1,0.84,0.992,1.03,1.01,1.07,0.529 (active),0.924
CCc1ccc(O)cc1,0.993,0.884,1.01,0.95,1.24,0.989,1.01,1.01,0.957,0.919,0.934,1.02,0.997,0.988,1.13,0.963,0.84,0.979,1.02,0.968
CCc1cccc(C)c1NC(=O)CS(=O)(=O)[O-].[Na+],0.926,1.03,0.962,1.03,0.937,1.01,0.991,0.975,1.06,1.11,0.996,0.954,0.983,0.974,0.945,1.04,0.949,1.01,1.02,0.989
O=C1NCC[n+]2ccccc21.[Br-],1.13,0.985,1.01,0.761,0.984,0.972,1.02,0.972,1.01,0.97,1.02,0.966,0.978,1.07,0.908,0.882,0.961,0.968,0.923,0.972
O=C(O)COc1cc(N2C(=O)C3=C(CCCC3)C2=O)c(F)cc1Cl,0.82,0.999,0.98,0.968,1.08,0.975,1.05,1.04,1.02,0.967,1.01,1.01,1,1.03,1.02,0.967,1.05,1.03,1.03,1.04
CCOC(=O)c1cnn(C)c1S(=O)(=O)NC(=O)Nc1nc(OC)cc(OC)n1,1.08,0.999,1.02,1,1.15,0.966,1.03,1.06,0.982,1,0.991,1.02,1.01,1.08,1.09,1.1,1.02,0.759,1.03,1.02
FC(F)(F)/N=C1\SC(=Nc2ccccc2)N(c2ccccc2)\C1=N\C(F)(F)F,0.949,0.933,0.96,0.947,0.925,1.01,0.924,1.03,0.984,0.907,0.983,0.962,0.96,1.3,0.653,0.903,1.09,1.13,0.949,0.908
ClC=C(c1ccc(Cl)cc1)c1ccc(Cl)cc1,1.05,0.896,0.959,0.914,0.945,0.975,0.996,1,0.977,0.893,0.942,0.99,0.977,0.977,0.98,0.915,0.946,1.07,0.977,0.948
CC1CN(C2CCCCCCCCCCC2)CC(C)O1 (mixture of isomers),0.892,1.01,0.967,1.06,0.84,0.985,1.08,0.985,0.961,0.915,0.992,0.994,0.971,1.23,0.955,0.926,1.02,1.14,1.02,0.97
CCOC(=O)C(C)N(C(=O)c1ccccc1)c1ccc(Cl)c(Cl)c1 (stereo not given),1.07,0.975,0.948,0.963,1.13,0.922,0.89,0.945,1.01,1.02,0.971,1.03,0.991,1.04,1.02,0.935,1.03,0.985,0.733 (active),0.939
COc1ccc(NC(=O)N(C)C)cc1Cl,0.982,0.975,1,1.01,0.891,0.995,1.02,1.11,0.995,0.94,1.03,0.981,0.957,1.01,0.973,0.916,1.02,1.1,0.99,0.916
